# An excerpt weighted towards active compounds, which were near 1.1% of everything screened.
# MOR-DOR ag-1 = agonists of OPRM1-OPRD1 heterodimerization, primary screen, cell-based, luminescence; cells; 340,000 compounds, 0.3% hits; activation, % at 9.3 µM
# HTR5A inv ctr = HTR5A inverse agonists in luminescence cell assay, primary screen, counter-screen for OPRM1-OPRD1 heterodimer inverse agonist project, full-deck HTS. 5-hydroxytryptamine receptor 5A (Homo sapiens), P47898. inhibition, % at 9.3 µM. 340,000 compounds, 0.083% hits. AID 504634, 2011. HTR5A cell line, inverse agonism; in the data active = inhibition mostly above about 23%, no sharp cut-off; inactive = mostly below about 18%
# Target sequence (P47898 whole entry, looked up): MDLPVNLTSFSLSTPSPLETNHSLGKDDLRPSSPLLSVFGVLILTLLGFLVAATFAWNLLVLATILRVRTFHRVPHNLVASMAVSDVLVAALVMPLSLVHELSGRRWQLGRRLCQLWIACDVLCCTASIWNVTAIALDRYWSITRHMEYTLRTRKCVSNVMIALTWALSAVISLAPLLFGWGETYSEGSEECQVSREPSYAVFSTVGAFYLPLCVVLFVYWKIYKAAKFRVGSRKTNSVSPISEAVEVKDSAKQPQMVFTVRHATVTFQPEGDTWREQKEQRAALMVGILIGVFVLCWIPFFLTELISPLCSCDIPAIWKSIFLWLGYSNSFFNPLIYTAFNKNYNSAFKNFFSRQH
# MOR-DOR inv ag = inverse agonists of MOR-DOR heterodimerization, primary screen, cell-based, luminescence; 340,000 compounds, 0.21% hits; Mu-type opioid receptor (Homo sapiens) + Delta-type opioid receptor (Homo sapiens), …; cell-based MOR-DOR heterodimer luminescence, inverse agonism; inhibition, % at 9.3 µM; in the data active = inhibition above about 22%, passing the limit was not always enough
# HTR5A ag = HTR5A agonists in luminescence cell assay, primary screen, counter-screen for OPRM1-OPRD1 heterodimer agonist project, full-deck HTS; 5-hydroxytryptamine receptor 5A (Homo sapiens), P47898; cell-based; activation, % at 9.3 µM; 340,000 compounds, 0.61% hits; AID 504692, 2011; in the data active = activation mostly above about 9.5%, no sharp cut-off; inactive = mostly below about 7.6%
# MOR-DOR ag-2 = OPRM1-OPRD1 heterodimerization promoters, counter-screen for HTR5A agonist project, cell-based, luminescence. activation, % at 9.3 µM. U2OS counter-screen cells, complementation luminescence, 3 h. shares compounds with HTR5A ag. 800 compounds, 13% hits
# HTR5A ag confirm = HTR5A agonists, retest of hits, confirmation, cell-based, luminescence; shares compounds with HTR5A ag; HTR5A agonist cell assay; activation, % at 9.3 µM; 800 compounds, 17% hits; AID 504915, 2011; in the data active = activation above about 17%
# Numbers stand for hits; . = inactive; / = not tested or not shown. Cut-off read from the data, not from the text of the source, unless noted: active = activation above about 18%; inactive = the rest.
SMILES,MOR-DOR ag-1,HTR5A inv ctr,MOR-DOR inv ag,HTR5A ag,MOR-DOR ag-2,HTR5A ag confirm
Cc1ccc(-c2csc(-c3c[nH]c4ccccc34)n2)c(C)c1,.,.,.,.,/,/
COC(=O)c1cc(COC(=O)CNC(=O)c2ccc(Br)cc2)oc1C,.,.,.,.,/,/
COc1cc(OC)cc(C(=O)N2CC(=O)Nc3ccccc32)c1,.,.,.,.,/,/
COc1ccc(N(CC(=O)NCCSc2ccccn2)S(=O)(=O)c2ccccc2)c(OC)c1,.,.,.,19.3,.,20.8
Cc1cccc(CSc2nnc([C@@H]3CCCN3)o2)c1,.,.,.,.,/,/
O=C(CN1C(=O)c2cccnc2Oc2ccc(Cl)cc21)NC1CCCCC1,.,.,.,.,/,/
COc1ccccc1CCC(=O)OCC(=O)Nc1c(C)nn(-c2ccccc2)c1C,.,.,.,.,/,/
CN(C)C(=O)c1ccc(NC(=O)COc2cccc3c2OC(C)(C)C3)cc1,.,.,.,28,.,38
CC1=Nc2cc(C(=O)NCCN3CCOCC3)ccc2Sc2c(C)ccc(C)c21,.,.,.,.,/,/
CC(C)N1CCC(N2CCN(Cc3ccc(-c4ccc(Cl)cc4)o3)CC2CCO)CC1 (centres undefined),.,.,.,.,/,/
O=C(Cn1nc(C(F)F)cc1C1CC1)N1CCCC1,.,.,.,.,/,/
COc1ccc(OC)c(-c2csc(NC(=O)Cn3[nH]c(=O)c4ccccc4c3=O)n2)c1,.,.,.,31,.,.
OCCNc1nnc(-c2ccccc2)c(-c2ccccc2)n1,.,.,.,.,/,/
Cc1ccc(C(=O)O/N=C2\CCCc3ccccc32)cc1,.,.,.,.,/,/
C=CCN1CCc2c(cc(O)c(O)c2Br)[C@@H](c2ccccc2)C1,.,.,.,57,.,59
O=C(COC(=O)c1ccc(S(=O)(=O)N2CCCCC2)cc1)Nc1ccccc1,.,.,.,.,/,/
CCc1ccc(C2NC(=S)NC3=C2C(=O)N(c2ccccc2OC)C(c2ccc(CC)cc2)N3)cc1 (centres undefined),.,.,.,22,.,.
O=C(NC1CCN(Cc2ccccc2)CC1)c1cccc(S(=O)(=O)Nc2ccc(SC(F)F)cc2)c1,.,.,.,18.7,.,.
CN(C)Cc1c(O)ccc2occ(C(=O)c3ccccc3)c12,.,.,.,19,.,47
O=C(NCC1CCCO1)c1ccc(Oc2ccc([N+](=O)[O-])cc2Cl)cc1 (centres undefined),.,.,.,17,.,.
CSc1cc(-c2ccc(Cl)cc2)[nH]c(=O)c1C#N,.,.,.,17,.,.
CC1CCN(S(=O)(=O)c2ccc(C(=O)N3CCCC3C(=O)O)cc2)CC1 (centres undefined),.,.,.,.,/,/
C/C(=N/NC(=O)c1nnn(-c2nonc2N)c1COc1ccccc1)c1ccccc1,.,.,.,.,/,/
Oc1ccc(-c2csc(-c3c[nH]c4ccccc34)n2)c(O)c1,.,.,.,27,.,26
CCn1c(N2CCN(S(=O)(=O)c3ccc(Cl)cc3)CC2)nc2ccccc21,.,.,.,16,.,.
SMILES,MOR-DOR ag-1,HTR5A inv ctr,MOR-DOR inv ag,HTR5A ag,MOR-DOR ag-2,HTR5A ag confirm
COc1ccc(C2CC(c3ccccc3)=NN2C(=O)COC(=O)C2(C)CC2(Cl)Cl)cc1 (centres undefined),.,.,.,.,/,/
CCCS(=O)(=O)N1CCCC(C(=O)NCCCOC(C)C)C1 (centres undefined),.,.,.,.,/,/
O=C(NCCc1cnc[nH]1)Nc1cccc(C(F)(F)F)c1,.,.,.,17,.,.
CCOc1ccccc1NC(=S)N(CCOC)C1CCN(C(C)=O)CC1,.,.,.,15,.,.
CCn1cc(C(=O)NN)c(=O)c2cc(F)c(NC3CCCCC3)cc21,.,.,.,.,/,/
Cc1ccc(S(=O)(=O)c2nc(S(C)(=O)=O)sc2N2CCOCC2)cc1,.,.,.,.,/,/
O=C(NCCc1c[nH]c2ccccc12)C(=O)NCC1OCCCN1S(=O)(=O)c1cccs1 (centres undefined),.,.,.,30.9,.,.
Nc1ncccc1OCc1ccc(Cl)c(Cl)c1,.,.,.,.,/,/
Cc1ccc(N(C(=O)CNC(=O)c2ccco2)C(C(=O)NCC2CCCO2)c2ccccc2)c(C)c1 (centres undefined),.,.,.,.,/,/
Cc1nc2oc3ccccc3c(=O)c2c(=O)n1Cc1ccccc1,.,.,.,.,/,/
COc1ccc(-c2nn(-c3ccccc3)cc2/C=C/C(=O)N(C)CC(=O)Nc2cccc(F)c2)cc1OC,.,.,.,15.2,.,.
Cc1ccc2nc(-c3ccc(O)cc3)c(Nc3ccc4c(c3)OCCO4)n2c1,.,.,.,22,.,58
Cc1ccc2nc(NC(=O)CS(=O)(=O)Cc3ccccc3)sc2c1,.,.,.,.,/,/
CC(C)n1cc(CN2CCN(C)C(CCO)C2)c2ccccc21 (centres undefined),.,.,.,.,/,/
Cc1nc2ccccc2n1CC(=O)c1ccccc1,.,.,.,.,/,/
O=C(Nc1ccc(-n2cc(Cl)cn2)cc1)c1ccncc1,.,.,.,14,18,.
CC(=O)NC(=S)Nc1ccc(NC(=O)COc2ccc(Cl)cc2Cl)cc1,.,.,.,27,.,.
COc1ccc2[nH]c(C)c(CCNC(=S)Nc3cc(C)cc(C)c3)c2c1,.,.,.,20,.,.
COc1cc(CCNc2ccc3nnc(-c4ccccc4)n3n2)cc(OC)c1OC,.,.,.,17.4,.,.
COc1ccc(NC(=S)N/N=C2\CC(C)(C)Oc3ccc(OC)cc32)cc1,.,.,.,19,.,.
Cc1nc2ccccc2n1CC(=O)c1ccc(O)c(O)c1,.,.,.,21.8,.,20.5
Cc1ccc(NC(=O)CN(C)S(=O)(=O)c2ccc(Cl)s2)c(O)c1,.,.,.,.,/,/
CCCCN(C(=O)c1ccc(C#N)cc1)c1c(N)n(CCC)c(=O)[nH]c1=O,.,.,.,.,/,/
COc1ccc(NS(=O)(=O)c2cccc(C(=O)N3CCN(Cc4cc(OC)ccc4OC)CC3)c2)cc1,.,.,.,15,135,.
O=C(N/N=C/c1cn(Cc2cccc(F)c2)c2ccccc12)c1cc(O)cc(O)c1,.,.,.,17,284,.
SMILES,MOR-DOR ag-1,HTR5A inv ctr,MOR-DOR inv ag,HTR5A ag,MOR-DOR ag-2,HTR5A ag confirm
COc1nc(-c2ccccc2)ccc1-c1noc(-c2cccs2)n1,.,.,.,19,.,.
O=C(Cc1ccccc1)NN1C(=O)C2C3C=CC(C3)C2C1=O (centres undefined),.,.,.,.,/,/
COC(=O)CCCNC(=O)c1ccccn1,.,.,.,.,/,/
CCCCCc1ccc(C(=O)CCCC)c(=S)[nH]1,.,.,.,29,.,.
O=C(O/N=C1/CCSc2ccccc21)c1ccccc1,.,.,.,22.6,.,.
CCN(CC)S(=O)(=O)c1ccc(-n2c(=O)c(C(C)C)c(C)n2C)cc1,.,.,.,.,/,/
